Screening results as filed in PubChem BioAssay.
hcDAF12 agonist – H. contortus DAF-12 nuclear receptor activators, primary screen, cell-based, luminescence, HEK293, lit1-tk-luc reporter; 370,000 tested, 1.4% active; activation, % at 6.8 µM; HEK293 hcDAF-12 lit1-tk-luc reporter; 0% DMSO, 100% Δ7-dafachronic acid;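 active = activation above the mean of all tested compounds plus 3 SD, cut at about 5.5% in these data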;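 also: 100% = response to 3 µM Δ7-dafachronic acid high control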
DAX1 inh-1 – DAX1 (NR0B1) inhibitors, primary screen, cell-based, HEK293, Gal4-DAX1, luciferase luminescence | Nuclear receptor subfamily 0 group B member 1 (Homo sapiens), P51843 | inhibition, % at 6.75 µM | HEK293 Gal4-DAX1 luciferase reporter | 340,000 tested, 0.99% active;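 active = inhibition above the mean over all tested compounds plus 3 SD, cut at about 4.2% in these data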;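 also: 0% = DAX1-transfected cells with DMSO and 100% = empty-vector control cells with DMSO; inhibition shows as a rise in luminescence from relieved DAX1 repression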
DAX1 inh-2 – DAX1 (NR0B1) inhibitors on StAR promoter, primary screen, cell-based, luminescence, SF-1 (NR5A1), full-length DAX-1; HEK293T StAR-luciferase reporter, SF-1/DAX-1 repression relief; inhibition, % at 6.8 µM; 370,000 tested, 1.1% active;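 active = inhibition above the mean over all tested compounds plus 3 SD, cut at about 3.6% in these data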;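 also: 0% = DAX-1 cells with DMSO and 100% = cells lacking DAX-1 with DMSO; higher inhibition means more luminescence from relief of DAX-1 repression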
ssDAF12 agonist – S. stercoralis DAF-12 nuclear receptor activators, primary screen, cell-based, luminescence, HEK293, GRIP1 co-expression, lit1-tk-luc; Nuclear hormone receptor DAF-12 (Strongyloides stercoralis); HEK293 ssDAF-12/GRIP1 lit1-tk-luc reporter; % of 3 µM dafachronic acid response; activation, % at 6.8 µM; 370,000 tested, 1% active; AID 652126, 2013;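 active = activation above the mean over all tested compounds plus 3 SD, cut at about 0.9% in these data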;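 also: 0% = DMSO-only wells and 100% = 3 µM delta7-dafachronic acid wells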
hgDAF12 agonist – H. glycines DAF-12 receptor agonists, primary screen, cell-based, luminescence, HEK293, GAL4 fusion, UAS-luciferase; Nuclear hormone receptor DAF-12 (Heterodera glycines), GAL4 fusion; HEK293 GAL4-hgDAF12 UAS-luciferase reporter, agonist luminescence; normalized to butyrate control; activation, % at 6.8 µM; 370,000 tested, 1.8% active; AID 687014, 2013;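 active = activation above a cutoff set at the mean of all screened compounds plus 3 SD, cut at about 10% in these data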;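 also: 0% = DMSO wells and 100% = sodium butyrate wells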
LXR ag – LXR agonists, Gal4 luciferase reporter, confirmation, counter-screen for hcDAF-12 agonist project, cell-based, luminescence, HEK293, H. contortus campaign | shares compounds with hcDAF12 agonist | HEK293 Gal4-LXR tk-luc reporter, 24 h; normalized: DMSO 0%, positive control 100% | activation, % at 6.8 µM | 3,400 tested, under 10 active;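 active = mean percent activation of the reporter above a cutoff set as the average over tested compounds plus their standard deviation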
Target sequence (P55055 whole entry, looked up, the tested form may be a part): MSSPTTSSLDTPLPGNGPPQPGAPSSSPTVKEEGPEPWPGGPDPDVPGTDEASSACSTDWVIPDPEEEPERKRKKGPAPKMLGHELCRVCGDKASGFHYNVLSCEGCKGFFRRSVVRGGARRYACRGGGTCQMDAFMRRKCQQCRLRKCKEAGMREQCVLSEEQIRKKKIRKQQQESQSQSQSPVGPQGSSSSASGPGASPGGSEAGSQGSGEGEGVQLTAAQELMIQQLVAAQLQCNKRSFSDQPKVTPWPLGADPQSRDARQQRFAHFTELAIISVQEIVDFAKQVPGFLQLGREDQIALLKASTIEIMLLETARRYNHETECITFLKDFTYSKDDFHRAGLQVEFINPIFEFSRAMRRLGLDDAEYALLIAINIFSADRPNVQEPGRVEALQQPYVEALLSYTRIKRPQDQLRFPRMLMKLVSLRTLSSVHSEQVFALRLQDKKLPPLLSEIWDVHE
hcDAF12 ag – H. contortus DAF-12 receptor agonists, confirmation, cell-based, luminescence, HEK293, lit1-tk-luc, triplicate. HEK293 hcDAF-12 lit1-tk-luc reporter; % of Δ7-dafachronic acid response. 3,400 tested, 61% active. activation, % at 6.8 µM. shares compounds with hcDAF12 agonist;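 active = mean activation across triplicate tests above the threshold derived from the earlier primary screen, cut at about 5.5% in these data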;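 also: 0% = DMSO only wells and 100% = 3 µM Δ7-dafachronic acid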
* = called active by the depositor; x = no result shown; ! = a repeat was not active. This is a sample that favours compounds with a hit; in the whole collection about 4.1% have one here.

SMILES	hcDAF12 agonist	DAX1 inh-1	DAX1 inh-2	ssDAF12 agonist	hgDAF12 agonist	LXR ag	hcDAF12 ag
O=C(c1ccc(C(F)(F)F)cc1)N(CCCn1ccnc1)C(c1ccccn1)c1nc2ccccc2[nH]1 (centres undefined)	7.5*	x	2	0	5	0	5
CCOC(=O)[C@]12CCCCC/C=C\1N(Cc1ccc(OC)cc1)C(=O)[C@H]2CC(=O)NCc1cccc2ccccc12	-1	x	0	-1	0	x	x
Cc1[nH]c2ccccc2c1/C=N/NC(=O)CNC(=O)c1cccs1	0	0	0	-1	0	x	x
c1ccc(-c2noc(-c3cccc4ccccc34)n2)cc1	17*	3	3.7*	2.9*	12*	1	16*
CCCCOc1ccc(NC(=O)Nc2nnc(C)s2)cc1	8.5*	2	1	1.1*	0	0	4
O=C(CSc1nnc(COc2ccc(Cl)cc2)n1Cc1ccco1)Nc1cccc2ccccc12	-3	x	-2	-1	1	x	x
CCCCC(=O)/C=C/n1c(=S)oc2ccccc21	6.6*	0	1	1	8	0	4
CC(=O)Oc1cc(C)c(Cl)c2c(OC(C)=O)cc(C(C)=O)c(O)c12	-2	x	-2	-1	-3	x	x
C=CCN(CC#Cc1ccc(C)cc1)Cc1ccc(OC)cc1OC	1	x	-1	-1	0	x	x
CCOC(=O)/C(C#N)=C/c1c[nH]c2ccccc12	9.0*	1	0	0	7	0	5
CC1ON=C(c2ccccn2)N(Cc2ccc(S(C)(=O)=O)cc2)C1=O (centres undefined)	10*	x	0	-2	2	0	0
O=C1C(c2ccnc3ccccc23)=C(O)c2ccccc21	26*	1	3	3.3*	16*	2	20*
Cc1ccn2cc(CSc3ccccc3)nc2c1	6.6*	2	2	0	12*	1	5
O=C(N[C@H](Cc1ccccc1)C(=O)NCc1ccco1)[C@H]1O[C@@H](n2ccc(=O)[nH]c2=O)[C@H](O)[C@@H]1O	0	x	0	-1	0	x	x
CCn1cc(Br)c(C(=O)NN)n1	6.7*	2	3	0	8	0	2
N/C(=N\OC(=O)c1ccccc1Cl)c1ccccn1	7.0*	-4	3	0	-2	2	11*
CC(C)=CC(=O)Nc1ccccc1C(N)=O	-1	0	0	-1	2	x	x
NC(=O)c1ccc(CSc2nc3ccccc3s2)cc1	8.1*	0	1	1	8	0	4
Cc1c(C(=O)NC(C)c2ccccn2)oc2c(Cl)cccc12 (centres undefined)	5	-2	-1	0	-1	x	x
O=C(NC(=S)Nc1nc2c(ccc3ccccc32)s1)c1cccs1	9.0*	1	-1	0	6	0	5.9*
Cc1ccc(S(=O)(=O)N(C)[C@H]2C[C@H]3c4cc(N5CCOCC5)ccc4CCN3C[C@H]2[C@H](C)O)cc1	-2	x	0	-1	2	x	x
CCCc1nc2c(C)cc(Br)cn2c1Cc1ccccc1	11*	x	1	1.0*	7	1	7.4*
CC(C)(C)c1ccc(S(=O)(=O)N2CCC(C(=O)NCc3cccs3)CC2)cc1	-2	x	0	-1	0	x	x
c1ccc(-c2noc(-c3ccc4ccccc4c3)n2)nc1	x	-8	x	x	x	x	x
CCOc1ccc(N(CC(=O)Nc2c(C)n(C)n(-c3ccccc3)c2=O)S(=O)(=O)c2ccc(C(C)(C)C)cc2)cc1	-1	x	-1	-1	-3	x	x
SMILES	hcDAF12 agonist	DAX1 inh-1	DAX1 inh-2	ssDAF12 agonist	hgDAF12 agonist	LXR ag	hcDAF12 ag
COC(=O)c1ccc(NC(=S)N2CCN(CCO)CC2)cc1	-3	-1	0	-2	0	x	x
CC(=O)Oc1cc2c(s1)CCN(C(C(=O)C1CC1)c1ccccc1F)C2 (centres undefined)	-1	x	0	-1	-1	x	x
C[C@@H]1CN([C@H](C)CO)C(=O)c2cc(Br)cnc2O[C@H]1CN(C)C(=O)c1ccc(F)cc1	1	x	0	-1	2	x	x
COc1cccc2cc(C(=O)Nc3ccccc3C)/c(=N/O)oc12	9.2*	2	1	1	8	0	6.3*
N#C/C(=C\c1ccc(-c2nc3ccccc3s2)o1)C(N)=O	6.8*	-1	0	1	5	1	4
CCc1ccc(N=Nc2ccc(O)c3[nH]cnc23)cc1	7.8*	5.3*	1	1.0*	8	0	8.6*
COc1ccc(Cl)cc1S(=O)(=O)N1CCN=C1C	12*	1	1	1.6*	-1	0	2
O=C(CC(=O)c1c(F)cccc1Cl)c1ccccc1O	9.1*	2	0	0	7	0	6.9*
CC(C)CC(=O)N1CCc2cc(S(=O)(=O)N(C)Cc3ccco3)ccc21	-3	x	1	-1	-2	x	x
CN(C)C(=O)Cn1cc(S(=O)(=O)Cc2ccccc2)c2ccccc21	6.6*	0	0	-1	1	0	3
Cc1cc2ccccc2n1CCNC(=O)c1ccc(Br)o1	8.0*	3	3	0	2	0	-1
COc1cccc(NC(=O)Nc2ccncc2)c1	6.8*	0	0	-1	2	0	0
COc1ccc(Cl)cc1NC(=O)c1cc(C2CC2)on1	7.6*	x	x	-1	3	0	5
